Screening data as filed in PubChem BioAssay.
HIF activator = HIF pathway transcriptional activators, primary screen, cell-based, U2OS HRE-luciferase, luminescence. U2OS HRE-luciferase reporter; normalized: DMSO 0%, desferrioxamine 100%. activation, % at 7.5 µM (by protocol). hit rate 0.32% among 300,000. AID 1910, 2009;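 active = mean activation of at least 10% of the iron chelator positive control signal, with at least half of replicates also reaching 10%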
VLA-4 inh = inhibition in human VLA-4 binding assay, primary screen, VLA-4 allosteric modulator project, MLPCN library, flow cytometry, VLA-4 expressing cells; Integrin alpha-4 (Homo sapiens), P13612; ligand binding flow cytometry; inhibition, % (about 7 µM as worked out from the volumes in the protocol); hit rate 0.2% among 330,000; AID 2557, 2010; in the data active = inhibition above about 50%
Target sequence (P13612 whole entry, looked up): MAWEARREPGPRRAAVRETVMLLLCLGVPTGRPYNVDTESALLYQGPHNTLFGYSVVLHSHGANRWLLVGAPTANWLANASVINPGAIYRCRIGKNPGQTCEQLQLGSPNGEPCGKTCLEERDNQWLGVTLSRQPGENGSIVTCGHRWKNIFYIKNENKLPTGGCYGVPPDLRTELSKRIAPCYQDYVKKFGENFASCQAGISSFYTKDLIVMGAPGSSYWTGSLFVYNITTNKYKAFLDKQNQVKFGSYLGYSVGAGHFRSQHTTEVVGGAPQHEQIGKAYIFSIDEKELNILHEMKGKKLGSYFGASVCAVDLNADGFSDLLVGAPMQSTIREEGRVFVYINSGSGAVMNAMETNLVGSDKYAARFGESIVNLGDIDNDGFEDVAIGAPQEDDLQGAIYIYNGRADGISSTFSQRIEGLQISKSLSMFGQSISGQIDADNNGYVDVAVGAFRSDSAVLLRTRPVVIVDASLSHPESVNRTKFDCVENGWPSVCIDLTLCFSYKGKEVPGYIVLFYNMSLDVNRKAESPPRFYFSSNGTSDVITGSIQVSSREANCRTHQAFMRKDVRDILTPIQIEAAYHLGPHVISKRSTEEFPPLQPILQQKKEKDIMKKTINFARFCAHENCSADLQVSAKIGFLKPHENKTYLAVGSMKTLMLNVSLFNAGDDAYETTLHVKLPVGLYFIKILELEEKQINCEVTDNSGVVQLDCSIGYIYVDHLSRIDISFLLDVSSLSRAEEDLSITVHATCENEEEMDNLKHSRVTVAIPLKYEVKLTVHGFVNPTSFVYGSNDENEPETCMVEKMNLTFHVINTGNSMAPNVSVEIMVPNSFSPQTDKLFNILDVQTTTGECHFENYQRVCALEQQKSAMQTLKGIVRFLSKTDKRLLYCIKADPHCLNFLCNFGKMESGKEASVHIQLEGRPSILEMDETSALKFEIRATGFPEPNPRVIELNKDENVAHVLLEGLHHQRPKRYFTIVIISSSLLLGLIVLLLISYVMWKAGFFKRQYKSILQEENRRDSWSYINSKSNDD
Platelet DG rel = inhibitors of platelet dense granule secretion, primary screen, cell-based, MLPCN, human platelets. AID 1663, 2009. inhibition, %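 (compounds screened at 7.5 µM in platelet-rich plasma)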. human platelet-rich plasma, SFLLRN dense granule ATP release, luminescence. hit rate 0.22% among 300,000;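 active = mean replicate score, as percent of positive control, at or above 50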
CHT allo act = CHT positive allosteric modulators, primary screen, cell-based, membrane potential dye, choline EC20 | High affinity choline transporter 1 (Homo sapiens), Q9GZV3 | CHT-expressing cells; stronger effect = higher value; LV-AA mutant CHT in HEK293 cells | B-score at 10 µM | hit rate 0.49% among 310,000 | AID 488977, 2010;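 active = initial fluorescence not abnormally high and integrated response B-score, plate-corrected, over 3 SD above library mean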
AI-2 QS modul = Vibrio harveyi AI-2 quorum sensing modulators, primary screen, JMH597 strain, luminescence/OD600 ratio; Vibrio harveyi JMH597 AI-2 luminescence/OD600 ratio, 9 h; stronger effect = lower value; strain lacks LuxN and CqsS sensors; 0 = neutral-control median; activity change, % at 7.5 µM; hit rate 0.4% among 300,000; AID 2094, 2009; in the data active = activity change below about -75%, passing the limit was not always enough;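 also: luminescence divided by OD600 gain over 9 h not by final OD600 alone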
CHT block = inhibitors of human choline transporter CHT; High affinity choline transporter 1 (Homo sapiens), Q9GZV3; CHT-expressing cells, membrane potential dye, choline response; stronger effect = lower value; B-score at 10 µM; hit rate 0.86% among 310,000; AID 488975, 2010;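 active = B-score over 3 SD under the library average, and starting fluorescence ratio not unusually high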;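 also: choline stimulus applied at its EC90 after an EC20 pre-addition; B-score computed on integrated fluorescence ratio after choline addition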
VLA-4 mod pick = retest of VLA-4 allosteric modulators, confirmation, cell-based, cherry-picked plates, U937, HUTS-21 LIBS antibody; shares compounds with VLA-4 inh; U937 cells, HUTS-21 LIBS mAb binding, flow cytometry; LDV ligand present at threefold Kd; inhibition, % at 6.7 µM; hit rate 2% among 1,300; AID 2813, 2010; in the data active = inhibition above about 40%;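 also: 0% = ligand without compound and 100% = no ligand background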
* marks the source's active call; other numbers are inactive results. Compounds with a hit are over-represented: about 2.2% of the library has one in this group of screens.

Cc1ccc(C(C(=O)NCCc2ccccc2)N(C(=O)c2csnn2)C2CC2)o1 (centres undefined) was read as HIF activator 0.5, VLA-4 inh 54.4*, Platelet DG rel -1.7, CHT allo act inactive, AI-2 QS modul 8.4, CHT block inactive and VLA-4 mod pick 6.4.
Oc1c(C(c2cccs2)N2CCN(c3ccccc3)CC2)ccc2cccnc12 (centres undefined) was read as VLA-4 inh 19.7, CHT allo act inactive and CHT block inactive.
For O=C(COC(=O)c1nn(CCO)c(=O)c2ccccc12)Nc1ccc(Cl)c(Cl)c1 the results were VLA-4 inh 6.3.
COc1cc(NC(=O)N2CCNC2=O)cc(C(=O)Nc2cccc(C(F)(F)F)c2)c1 was read as HIF activator 0.6, VLA-4 inh 14.4, Platelet DG rel -0.7, CHT allo act inactive, AI-2 QS modul 21.9, CHT block inactive and VLA-4 mod pick 13.6.
For CCOC(=O)C1CCN(C(=O)Nc2c(-c3ccccc3)noc2C)CC1 the results were HIF activator -0.1, VLA-4 inh -21.7, Platelet DG rel 20.6, CHT allo act inactive, AI-2 QS modul 27.4 and CHT block inactive.
For Cc1ccc(C)c(N2CCN(C(=O)Cc3ccc(NC4=NC5CS(=O)(=O)CC5S4)cc3)CC2)c1 (centres undefined) the results were HIF activator -0.2, VLA-4 inh 55.7*, Platelet DG rel -8.3, CHT allo act inactive, AI-2 QS modul 22.5, CHT block inactive and VLA-4 mod pick -2.1.
For CCCCCCOc1ccc(N2C(=O)CC(N3CCC(C(=O)OCC)CC3)C2=O)cc1 (centres undefined) the results were HIF activator 0.0, VLA-4 inh -9.9, Platelet DG rel -7.4, CHT allo act inactive, AI-2 QS modul 7.1, CHT block inactive and VLA-4 mod pick -3.5.
`CCCCCCCCNC(=O)/C(C#N)=C/c1ccc(SC)cc1` gave HIF activator -0.2, VLA-4 inh 0.5, Platelet DG rel -3.1, CHT allo act inactive, AI-2 QS modul 11.6, CHT block inactive and VLA-4 mod pick 0.3.
Screening CCNc1nc(NCC)nc(-n2nc(C)cc2C)n1 returned HIF activator -0.3, VLA-4 inh 15.2, Platelet DG rel 3.2, CHT allo act inactive, AI-2 QS modul 23.9, CHT block inactive and VLA-4 mod pick 0.0.
CCN1CCN(CC(O)COc2ccc(C)c(C)c2)CC1 (centres undefined) was read as HIF activator -0.4, VLA-4 inh 92.2*, Platelet DG rel 8.8, CHT allo act inactive, AI-2 QS modul 12.4, CHT block inactive and VLA-4 mod pick -4.2.
Cc1c(Br)c([N+](=O)[O-])nn1CC(=O)NCc1ccco1 was read as HIF activator 0.3, VLA-4 inh 2.3, Platelet DG rel -9.5, CHT allo act inactive, AI-2 QS modul 28.3 and CHT block inactive.
For Cc1cccn2c(=O)nc(SCC(=O)Nc3ccc4c(c3)OCCO4)nc12 the results were HIF activator -0.3, VLA-4 inh 3.1, Platelet DG rel -0.6, CHT allo act inactive, AI-2 QS modul 51.8 and CHT block inactive.
Screening O=C(CNCc1cccc(Cl)c1)N1CCc2ccccc2C1 returned HIF activator 0.3, VLA-4 inh 6.4, Platelet DG rel 0.2, CHT allo act inactive, AI-2 QS modul 5.5 and CHT block inactive.
COc1cc(OC)cc(C(=O)NNC(=S)NCc2ccco2)c1 was read as HIF activator -0.4, VLA-4 inh 52.6*, Platelet DG rel 0.4, CHT allo act inactive, AI-2 QS modul 10.6, CHT block inactive and VLA-4 mod pick 8.4.
`COc1cccc(N2CCN(C(=O)c3cccc(NC4=NC5CS(=O)(=O)CC5S4)c3)CC2)c1` (centres undefined) gave HIF activator 0.1, VLA-4 inh -40.0, Platelet DG rel 11.8, CHT allo act inactive, AI-2 QS modul 6.8, CHT block inactive and VLA-4 mod pick -0.2.
`Cc1ccc(CNC(=O)C2CCCN2S(=O)(=O)c2ccc(Cl)cc2)cc1` (centres undefined) gave HIF activator 0.0, VLA-4 inh -5.6, Platelet DG rel 2.2, CHT allo act inactive, AI-2 QS modul 1.8 and CHT block inactive.
Screening CCOCC(O)CNc1ccccc1 (centres undefined) returned HIF activator -0.3, VLA-4 inh 40.9, Platelet DG rel -1.9, CHT allo act inactive, AI-2 QS modul 12.8, CHT block inactive and VLA-4 mod pick 13.5.
`COc1cc(OC)cc(-c2sc3ccc(OC)cc3c2-c2ccc(OCCN3CCCCC3)cc2)c1` gave VLA-4 mod pick 0.0.
`Cc1cc(/C=N\NC(=O)c2cccs2)c(C)n1-c1ccc2ncccc2c1` gave HIF activator 1.9, VLA-4 inh 93.4*, Platelet DG rel 4.4, CHT allo act inactive, AI-2 QS modul 6.3, CHT block inactive and VLA-4 mod pick 0.0.
Screening COc1ccccc1/C=N/NC(=O)CCn1cnc2ccccc21 returned HIF activator 0.6, VLA-4 inh 57.7*, Platelet DG rel 15.6, CHT allo act inactive, AI-2 QS modul 9.5, CHT block inactive and VLA-4 mod pick -1.4.
Screening CCOc1ccc(NC(=O)COC(=O)c2c(OC)cccc2OC)cc1 returned HIF activator -0.6, VLA-4 inh -6.1, Platelet DG rel 1.4, CHT allo act inactive, AI-2 QS modul 6.0, CHT block inactive and VLA-4 mod pick -15.7.
`O=C(O)c1cccc(N/N=C/c2cc(Br)cc(Br)c2O)c1` gave HIF activator 0.9, VLA-4 inh 15.8, Platelet DG rel 11.4, CHT allo act inactive, AI-2 QS modul 83.5 and CHT block inactive.
`COC(=O)c1c(C)[nH]c(C(=O)C(C)OC(=O)c2cc(C)oc2C)c1C` (centres undefined) gave VLA-4 inh 1.9.
For COc1cc(C)nc(-n2nc(C)cc2OC)n1 the results were HIF activator -0.4, VLA-4 inh -8.2, Platelet DG rel -4.6, CHT allo act inactive, AI-2 QS modul 17.1, CHT block inactive and VLA-4 mod pick 0.0.
